Compound activity from PubChem.
RORg inh: qHTS for inhibitors of ROR gamma transcriptional activity. Nuclear receptor ROR-gamma (Mus musculus), P51450. Drosophila S2 Gal4-RORgamma UAS-luciferase reporter, 20 h. Potency, µM (series often up to 53.6 µM), for the others: at the highest dose activity change, negative = inhibition, usual class: inhibitors. 5.4% of 310,000 active; note: potency is the fitted concentration of half-maximal effect; % is set by controls: 0 for no effect and ±100 for the full control effect; nearly all actives have a fitted effect of over 60% in size
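Drosophila Schneider cells stably carrying a metallothionein-driven Gal4 DBD–ROR gamma fusion and a UAS-Photinus luciferase reporter were exposed to compound for 1 hr, then induced with copper sulfate (700 uM final) for 20 hr at ambient temperature before luminescence reading.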
CtBP-E1A inh: qHTS Assay for Inhibitors of the CtBP/E1A Interaction; CtBP / adenovirus E1A interaction (AlphaScreen); AlphaScreen GST-E1A/His-CtBP binding, 1536-well; hits give low values; activity change, % (no concentration beside the values); 0.49% of 340,000 active; AID 651724, 2012; in the data active = activity change below about -65%; inconclusive = mostly about -30% to -63%; note: % is set by controls: 0 for no effect and ±100 for the full control effect
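GST-E1A and His-tagged CtBP (125 nM each as 5X stock) were preincubated with pin-transferred compound for 2 h at 37 °C in the dark, then glutathione donor and nickel acceptor beads were added for 1 h before AlphaScreen reading.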
Gal4-VP16 FLuc: VP16 counterscreen qHTS for inhibitors of ROR gamma transcriptional activity. Potency, µM (series often up to 53.6 µM), for the others: top-dose activity, negative = inhibition, actives largely listed as inhibitors. Drosophila S2 Gal4-VP16 UAS-luciferase, luminescence, 20 h. 3.5% of 310,000 active. AID 2546, 2010;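 note: Gal4-VP16 expression switched on by copper sulfate through the metallothionein promoter; potency is the fitted concentration of half-maximal effect; % is set by controls: 0 for no effect and ±100 for the full control effect; nearly all actives have a fitted effect of over 50% in size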
Six1-Eya2 inh: qHTS Assay for Inhibitors of the Six1/Eya2 Interaction | Homeobox protein SIX1 (Homo sapiens) + Protein phosphatase EYA2 (Homo sapiens), … | AlphaScreen GST-Six1/His-Eya2 binding, biochemical; hits give low values | activity change, % (test concentration not listed) | 0.56% of 360,000 active | AID 651725, 2012; in the data active = activity change below about -65%; inconclusive = mostly about -30% to -63%; note: % is set by controls: 0 for no effect and ±100 for the full control effect
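AlphaScreen luminescence read after one hour at 37 °C in darkness. Pin-transferred compounds met GST-Six1 and His-Eya2 protein (5X stock 250 nM/500 nM) plus glutathione donor and Ni-chelate acceptor beads (5X, 50 ug/mL).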
CBFb RUNX1 block: qHTS Assay for Compounds Blocking the Interaction Between CBF-beta and RUNX1 for the Treatment of Acute Myeloid Leukemia; AID 1477, 2009; Runt-related transcription factor 1 (Homo sapiens) + Core-binding factor subunit beta …; AlphaScreen CBFb-His/RUNX1-biotin binding, biochemical; Potency, µM (highest dose often 59.8 µM), for the others: at the top dose activity, negative = inhibition, most hits filed as inhibitors; 230,000 tested, under 10 active; note: % of control where 0% means no effect
Target sequence (Q01196 whole entry, looked up): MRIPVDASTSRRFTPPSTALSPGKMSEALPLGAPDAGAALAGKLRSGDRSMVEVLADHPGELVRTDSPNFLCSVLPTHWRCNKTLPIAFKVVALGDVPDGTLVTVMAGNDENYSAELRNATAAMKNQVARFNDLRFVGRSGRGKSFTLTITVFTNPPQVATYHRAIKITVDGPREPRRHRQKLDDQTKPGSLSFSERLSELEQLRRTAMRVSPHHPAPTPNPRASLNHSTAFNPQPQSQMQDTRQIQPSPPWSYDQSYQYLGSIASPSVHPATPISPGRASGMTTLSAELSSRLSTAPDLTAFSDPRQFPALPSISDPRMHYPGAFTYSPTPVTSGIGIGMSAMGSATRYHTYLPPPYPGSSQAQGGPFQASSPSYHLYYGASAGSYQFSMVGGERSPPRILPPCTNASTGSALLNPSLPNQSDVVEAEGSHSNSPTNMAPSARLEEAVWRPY
Target sequence (Q13951 whole entry, looked up): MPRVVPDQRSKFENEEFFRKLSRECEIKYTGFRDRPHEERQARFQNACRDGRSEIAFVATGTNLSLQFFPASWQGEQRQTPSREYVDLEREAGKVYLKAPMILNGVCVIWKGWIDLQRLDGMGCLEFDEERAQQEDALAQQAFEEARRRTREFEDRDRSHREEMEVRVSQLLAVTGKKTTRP
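Bead-based AlphaScreen assay; binding partners His-tagged CBF-beta and biotinylated RUNX1 at 30 nM each. Compound exposure 15 min after a 20-min protein preincubation; bead step 90 min; all steps at room temperature.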
MBNL1-CUG inh: qHTS Assay for Inhibitors of MBNL1-poly(CUG) RNA binding; AID 2675, 2010; Muscleblind-like protein 1 (Homo sapiens), Q9NR56; TR-FRET MBNL1-His/biotin-(CUG)12 binding, 665/545 ratio; Potency, µM (titrated, usually from 57.5 µM), inactives show top-dose activity change, negative = inhibition, usual class: inhibitors; 0.036% of 280,000 active; active = well fitted inhibition curve with a large enough effect in the signal ratio, with a control signal flat, not every such curve was filed as active; inconclusive = small, poorly fitted or top-dose-only effect, or effect the other way, or a change in a side signal; inactive = no such curve, though single readings can be large or run the other way; the % refers to the signal ratio; note: potency is the fitted concentration of half-maximal effect; % is set by controls: 0 for no effect and ±100 for the full control effect
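Inhibition of protein-RNA binding appears as loss of TR-FRET between terbium anti-His antibody on MBNL1-His and streptavidin-XL665 on biotin-(CUG)12. Activity is normalized to buffer-only and uninhibited-complex controls.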
Numbers without * were called inactive; ? = inconclusive; . = not tested or not shown; [ ] = dose if it differs, or a comment. Only some compounds are listed: those with a hit (about 5.5% of all), similar ones and a draw of the others. Unless noted, calls come from the whole dose curve; as a rule, active = well fitted curve in the direction sought with a large enough effect; inconclusive = small, poorly fitted or top-dose-only effect, or another doubt; inactive = no such curve, though single readings can be large; an effect the other way counts as inactive or inconclusive.

SMILES	RORg inh	CtBP-E1A inh	Gal4-VP16 FLuc	Six1-Eya2 inh	CBFb RUNX1 block	MBNL1-CUG inh
COC(CNC(=O)C1CCC(CNS(=O)(=O)c2c(C)cc(C)cc2C)CC1)OC (configuration not stated)	20.7%	.	-5.6%	0.1	.	40.1%
Cc1ccc(C(=O)NC(=S)Nc2ccc(N3CCOCC3)cc2)cc1C	2µM*	-8.0	?	-5.7	4.7%	-3.4%
Fc1ccccc1-c1csc(=Nc2cccnc2)n1CCCn1ccnc1	?	-2.8	-17.4%	-15.6	-17.4%	10.5%
CCc1ccc(OCC(=O)NC(NC(=S)Nc2ccc(C)cc2C)C(Cl)(Cl)Cl)cc1 (configuration not stated)	10µM*	6.0	?	-9.0	3.8%	-0.7%
CC1CCCC(NC(=O)CCNC(=O)c2ccc(Br)cc2)C1C (configuration not stated)	.	-1.1	.	1.1	.	.
COc1ccccc1NC(=O)N(C)C[C@H]1OCc2cnnn2CCCC(=O)N([C@H](C)CO)C[C@H]1C	.	-1.5	.	6.3	.	.
Cc1n[nH]c(=S)n1Cc1ccccc1	-40.3%	10.5	8.7%	2.8	1.9%	-0.3%
NC(=S)N/N=C/c1cc([N+](=O)[O-])ccc1Cl	25.1µM*	.	-16.7%	0.9	2.5%	?
CCOC(=O)Cc1csc(NC(=S)NC(=O)c2ccc(Cl)cc2)n1	7.08µM*	-1.1	?	-8.7	-3.2%	4.7%
O=C(CCN1C(=O)/C(=C/c2cccs2)SC1=S)N1CCCCC1	11.2µM*	-15.1	?	-17.7	.	?
CC(C)n1ncc(N2CCOCC2)c(Cl)c1=O	12.5%	-5.7	3.4%	-21.8	.	-1.4%
COc1c(C)cccc1C(=O)NC(=S)Nc1cccc2nsnc12	6.0%	-2.4	-14.6%	1.0	3.7%	285.2%
O=C(Cc1ccccc1F)Nc1nc2ccccc2[nH]1	10µM*	0.0	?	-4.8	-3.4%	-1.6%
O=C(Nc1ccc(S(=O)(=O)N2CCCC2)cc1)c1cccnc1Cl	.	-6.7	.	8.0	.	.
COc1ccc(-n2nc(C#N)c(Cl)cc2=O)cc1	10µM*	0.0	12.6µM*	-22.9	-7.6%	?
CCN(CC)c1ccc2c(Cl)c(Br)c(=O)oc2c1	?	-7.3	3.98µM*	16.0	?	371.7%
CCOC(=O)c1cc(S(=O)(=O)N(C)Cc2ccccc2)cn1C	-13.4%	10.7	10.9%	0.3	.	9.8%
COc1ccc(C2NC(=O)C(C#N)=C(S)N2c2ccccc2)cc1OC (configuration not stated)	?	0.6	?	-1.4	5.9%	-0.3%
Cc1ccc(C2=Nc3ccccc3SC(c3cccc([N+](=O)[O-])c3)C2)cc1 (configuration not stated)	5.62µM*	.	12.6µM*	-16.9	?	6.7%
Cc1ccc(S(=O)(=O)N(C)CC(=O)Nc2ccccc2N2CCCC2)cc1	.	-4.7	.	-12.4	.	.
Cc1ccc([C@@H]2CC(=O)[C@@H]3CN(S(=O)(=O)c4ccc(C)cc4)[C@H](c4ccccc4)C[C@@H]3N2S(=O)(=O)c2ccc(C)cc2)cc1	.	-1.9	.	-4.2	.	.
COC(=O)Cc1cc(=O)n(-c2nc3ccccc3[nH]2)[nH]1	-36.8%	-85.8*	0.9%	-91.8*	.	-7.9%
Cc1c(F)cccc1NC(=O)CCCCCC1NC(=O)NC1C (configuration not stated)	19.4%	-1.7	-15.4%	-1.9	.	0.282µM*
Cc1noc(C)c1-c1nc(Nc2ccc(F)cc2)c2ccccc2n1	19.2%	.	1.5%	.	.	.
c1ccc(CNc2nc3ccccc3[nH]2)cc1	?	10.4	-20.5%	3.9	0.5%	-6.5%
SMILES	RORg inh	CtBP-E1A inh	Gal4-VP16 FLuc	Six1-Eya2 inh	CBFb RUNX1 block	MBNL1-CUG inh
COc1ccc(C/C(O)=C(\C#N)c2nc3ccccc3[nH]2)cc1OC	11.2µM*	-8.9	-20.3%	1.9	-0.5%	9.3%
N#Cc1ncc(Cc2ccccc2)nc1C#N	18.6%[1.91 µM]	.	14.1µM*	-5.8	.	?
Cc1cccc(CNc2ncncc2-c2ccccc2CN(C)C)c1	-31.2%	.	4.2%	.	.	.
O=c1c2ccccc2oc2cc(OCc3ccc(F)cc3)cc(O)c12	8.4%	-2.5	4.7%	1.1	.	-5.0%
Cc1nc2ccccn2c1C(=O)NCCCN1CCOCC1	-34.2%[0.365 µM]	-1.6	.	-0.5	1.2%	-1.2%
CCCCn1c(N)c(N(CC(C)C)C(=O)C2=NN(c3cc(C)ccc3C)C(=O)CC2)c(=O)[nH]c1=O	.	-3.6	.	6.0	.	.
CN(C)C(CNC(=S)Nc1cccc(Cl)c1)c1ccccc1 (configuration not stated)	3.98µM*	-2.9	12.6µM*	-8.8	-0.7%	-0.9%
CCOc1cc(NC(=S)NC)c(OCC)cc1NC(=O)c1cccs1	8.91µM*	1.6	?	-1.5	8.7%	3.9%
COc1cccc(NC(=O)C2(C)CCCN2C(=O)C(C)C)c1 (configuration not stated)	.	27.0	.	31.8	.	.
COC(=O)/C(Cc1cc(Br)c(OC)c(Br)c1O)=N/O	-2.4%	.	6.9%	.	9.3%	.
O=C(N/N=C/c1cccs1)c1cccc(S(=O)(=O)Nc2ccc(Cl)cc2)c1	3.98µM*	1.1	5.62µM*	-4.4	-2.0%	-9.1%
CC(=O)c1ccc(N2CCN(C(=O)CCCn3c(=S)[nH]c4cc5c(cc4c3=O)OCO5)CC2)cc1	11.2µM*	-14.1	?	-15.7	-2.2%	10.3%
CCOc1cccc(C2C(C#N)=C(N)Oc3cc(C)[nH]c(=O)c32)c1OCC (configuration not stated)	-20.2%	.	0.2%	0.6	10.1%	-3.3%
O=C1c2ccccc2-c2nnc(-c3ccccc3)cc21	8.91µM*	13.2	11.2µM*	6.4	-0.6%	?
COC(=O)CCC(C(=O)CN1C(=O)c2ccccc2C1=O)N1C(=O)c2ccccc2C1=O (configuration not stated)	.	5.0	.	2.6	.	.
OC(c1ccccn1)(c1ccccn1)c1ccccn1	?	-2.3	5.0%	-85.1*	-13.1%	?
O=c1c2ccccc2sn1-c1cccc(Cl)c1	.	-3.4	.	-11.1	.	.
O=C(Nc1ccccc1Cl)Nc1ccnn1C1CCN(C(=O)C2CCOC2)CC1 (configuration not stated)	.	0.8	.	0.7	.	.
